# Results: the supplement of paper PMC8728848
# Only a selection was taken, and the strongest signals are over-represented in it overall.
# B1: PP2A1 (Arabidopsis thaliana) (protein)
# chain: MFRNQDSKYLIPVQKEAPPVTTLPMKASTVKSPHNCEAILRDADPPISLSSVNLSEQLRSGVFLKPKKQIKYWVDERNSNCFMLFAKNLSITWSDDVNYWTWFTEKESPNENVEAVGLKNVCWLDITGKFDTRNLTPGIVYEVVFKVKLEDPAYGWDTPVNLKLVLPNGKEKPQEKKVSLRELPRYKWVDVRVGEFVPEKSAAGEITFSMYEHAAGVWKKGLSLKGVAIRPKQHHHHHH
# Assays:
# Test in all cases: glycan array binding signal (z-score within array); higher = stronger binding
# Conditions in all cases: glycan notation: IUPAC condensed, linker removed
# Fuc(a1-2)Gal(b1-3)GlcNAc = molecular target: Fuc(a1-2)Gal(b1-3)GlcNAc
# Method in brief: (§1)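 Negative Z-scores can be read as non-binding. The Z-score is calculated within each array and then averaged across arrays of one protein sequence at different concentrations or buffers and across linkers. Arrays, 3228 in all, were curated from the Consortium for Functional Glycomics database and kept only where the protein sequence was available.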
# [1] = molecular target: Fuc(a1-2)Gal(b1-4)GlcNAc(b1-3)Gal(b1-4)GlcNAc
# Method in brief: as §1
# [2] = molecular target: Fuc(a1-2)[Gal(a1-3)]Gal(b1-4)Glc
# Method in brief: as §1
# [3] = molecular target: Fuc(a1-2)[GalNAc(a1-3)]Gal(b1-4)GlcNAc(b1-3)Gal(b1-4)GlcNAc
# Method in brief: as §1
# [4] = molecular target: Fuc(a1-2)[GalNAc(a1-4)]Gal(b1-4)GlcNAc
# Method in brief: as §1
# Gal(a1-2)Gal = molecular target: Gal(a1-2)Gal
# Method in brief: as §1
# [5] = molecular target: Gal(a1-3)Gal(b1-4)[Fuc(a1-3)]GlcNAc(b1-2)Man(a1-3)[Gal(a1-3)Gal(b1-4)[Fuc(a1-3)]GlcNAc(b1-2)Man(a1-6)]Man(b1-4)GlcNAc(b1-4)GlcNAc
# Method in brief: as §1
# [6] = molecular target: Gal(b1-3)[Fuc(a1-4)]GlcNAc(b1-2)Man(a1-3)[Gal(b1-3)[Fuc(a1-4)]GlcNAc(b1-2)Man(a1-6)]Man(b1-4)GlcNAc(b1-4)[Fuc(a1-6)]GlcNAc
# Method in brief: as §1
# [7] = molecular target: Gal(b1-4)GalNAc(a1-3)[Fuc(a1-2)]Gal(b1-4)GlcNAc
# Method in brief: as §1
# Gal(b1-4)Glc6S = molecular target: Gal(b1-4)Glc6S
# Method in brief: as §1
# [8] = molecular target: Gal(b1-4)GlcNAc(b1-2)Man(a1-3)[Man(a1-6)]Man(b1-4)GlcNAc(b1-4)GlcNAc
# Method in brief: as §1
# [9] = molecular target: Gal(b1-4)GlcNAc(b1-2)Man(a1-6)Man(b1-4)GlcNAc(b1-4)GlcNAc
# Method in brief: as §1
# [10] = molecular target: Gal(b1-4)GlcNAc(b1-3)Gal(b1-4)GlcNAc(b1-3)Gal(b1-4)GlcNAc
# Method in brief: as §1
# [11] = molecular target: Gal(b1-4)GlcNAc(b1-6)Gal(b1-4)GlcNAc(b1-6)GalNAc
# Method in brief: as §1
# Gal3S(b1-4)Glc6S = molecular target: Gal3S(b1-4)Glc6S
# Method in brief: as §1
# Gal3S(b1-4)GlcNAc6S = molecular target: Gal3S(b1-4)GlcNAc6S
# Method in brief: as §1
# GalNAc(a1-3)GalNAc = molecular target: GalNAc(a1-3)GalNAc
# Method in brief: as §1
# GalNAc(b1-3)Gal = molecular target: GalNAc(b1-3)Gal
# Method in brief: as §1
# GalNAc(b1-3)GalNAc = molecular target: GalNAc(b1-3)GalNAc
# Method in brief: as §1
# [12] = molecular target: GlcNAc(b1-3)Gal(b1-4)GlcNAc(b1-3)Gal(b1-4)GlcNAc
# Method in brief: as §1
# [13] = molecular target: GlcNAc(b1-4)GlcNAc(b1-4)GlcNAc
# Method in brief: as §1
# [14] = molecular target: Man(a1-2)Man(a1-2)Man(a1-6)[Man(a1-3)]Man
# Method in brief: as §1
# [15] = molecular target: Man(a1-2)Man(a1-3)[Man(a1-2)Man(a1-6)]Man
# Method in brief: as §1
# [16] = molecular target: Man(a1-2)Man(a1-3)[Man(a1-6)]Man(a1-6)[Man(a1-2)Man(a1-3)]Man(b1-4)GlcNAc(b1-4)GlcNAc
# Method in brief: as §1
# [17] = molecular target: Man(a1-2)Man(a1-6)[Man(a1-3)]Man(a1-6)[Man(a1-2)Man(a1-2)Man(a1-3)]Man(b1-4)GlcNAc(b1-4)GlcNAc
# Method in brief: as §1
# [18] = molecular target: Man(a1-3)[Man(a1-6)]Man(a1-6)[Man(a1-2)Man(a1-3)]Man(b1-4)GlcNAc(b1-4)GlcNAc
# Method in brief: as §1
# [19] = molecular target: Man(a1-3)[Man(a1-6)]Man(a1-6)[Man(a1-3)]Man(b1-4)GlcNAc(b1-4)GlcNAc
# Method in brief: as §1
# [20] = molecular target: Man(a1-3)[Man(a1-6)]Man(b1-4)GlcNAc(b1-4)GlcNAc
# Method in brief: as §1
# [21] = molecular target: Neu5Ac(a2-3)Gal(b1-3)[Fuc(a1-4)]GlcNAc(b1-3)Gal(b1-3)[Fuc(a1-4)]GlcNAc
# Method in brief: as §1
# [22] = molecular target: Neu5Ac(a2-3)Gal(b1-3)[Neu5Ac(a2-6)]GalNAc
# Method in brief: as §1
# [23] = molecular target: Neu5Ac(a2-3)Gal(b1-4)[Fuc(a1-3)]GlcNAc(b1-6)[Gal(b1-3)]GalNAc
# Method in brief: as §1
# [24] = molecular target: Neu5Ac(a2-3)Gal(b1-4)[Fuc(a1-3)]GlcNAc(b1-6)[Neu5Ac(a2-3)Gal(b1-3)]GalNAc
# Method in brief: as §1
# [25] = molecular target: Neu5Ac(a2-3)Gal6S(b1-4)GlcNAc
# Method in brief: as §1
# [26] = molecular target: Neu5Ac(a2-8)Neu5Ac(a2-3)[GalNAc(b1-4)]Gal(b1-4)Glc
# Method in brief: as §1
# [27] = molecular target: Neu5Ac(a2-8)Neu5Ac(a2-8)Neu5Ac(a2-3)Gal(b1-4)Glc
# Method in brief: as §1
binder,measurement,setting,value
B1,glycan array binding signal (z-score),Fuc(a1-2)Gal(b1-3)GlcNAc,-0.319
same,glycan array binding signal (z-score),[1],-0.347
same,glycan array binding signal (z-score),[2],-0.572
same,glycan array binding signal (z-score),[3],-0.018
same,glycan array binding signal (z-score),[4],-0.398
same,glycan array binding signal (z-score),Gal(a1-2)Gal,-0.291
same,glycan array binding signal (z-score),[5],-0.011
same,glycan array binding signal (z-score),[6],1.34
same,glycan array binding signal (z-score),[7],-0.498
same,glycan array binding signal (z-score),Gal(b1-4)Glc6S,0.116
same,glycan array binding signal (z-score),[8],2.93
same,glycan array binding signal (z-score),[9],0.362
same,glycan array binding signal (z-score),[10],-0.223
same,glycan array binding signal (z-score),[11],0.051
same,glycan array binding signal (z-score),Gal3S(b1-4)Glc6S,0.405
same,glycan array binding signal (z-score),Gal3S(b1-4)GlcNAc6S,0.165
same,glycan array binding signal (z-score),GalNAc(a1-3)GalNAc,-0.698
same,glycan array binding signal (z-score),GalNAc(b1-3)Gal,-0.293
same,glycan array binding signal (z-score),GalNAc(b1-3)GalNAc,-0.497
same,glycan array binding signal (z-score),[12],-0.708
same,glycan array binding signal (z-score),[13],2.52
same,glycan array binding signal (z-score),[14],0.03
same,glycan array binding signal (z-score),[15],0.174
same,glycan array binding signal (z-score),[16],3.07
same,glycan array binding signal (z-score),[17],2.69
same,glycan array binding signal (z-score),[18],2.97
same,glycan array binding signal (z-score),[19],3.55
same,glycan array binding signal (z-score),[20],2.85
same,glycan array binding signal (z-score),[21],0.594
same,glycan array binding signal (z-score),[22],0.432
same,glycan array binding signal (z-score),[23],-0.268
same,glycan array binding signal (z-score),[24],-0.091
same,glycan array binding signal (z-score),[25],0.07
same,glycan array binding signal (z-score),[26],0.265
same,glycan array binding signal (z-score),[27],0.006
